Source: PubChem BioAssay AID1159580 (chemical genetic matrix, 2015)
The whole screen tested about 5,500 compounds, of which about 2,000 (36%) were called active. Roughly 18% stayed inconclusive and do not appear here. No stated cut-off is given here; in the data, active means normalized growth mostly below about 0.91 (no sharp cut-off); inconclusive means no clear call, values can overlap the other calls; inactive means mostly above about 0.92. The list shows a part of the results.

Test: chemical genetic growth profiling, strain panel (AID 1159580);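 further: tested at 20 µM; growth read once vehicle control cultures reached saturation at 30 °C; 1 = growth at the plate median or of vehicle wells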
Details: S. cerevisiae deletion strains, growth OD

Measured: normalized growth

O=C(O)c1cc(=O)c2ccccc2o1
inactive: locus YAL021C, strain ccr4, stronger effect = lower value 1.01 | locus YAL026C, strain drs2, stronger effect = lower value 0.984 | locus YAL030W, strain snc1, stronger effect = lower value 0.971 | locus YBL061C, strain skt5, stronger effect = lower value 0.974 | locus YBR009C, strain hhf1, stronger effect = lower value 0.989 | locus YBR023C, strain chs3, stronger effect = lower value 0.982 | locus YBR171W, strain sec66, stronger effect = lower value 0.965 | locus YBR231C, strain swc5, stronger effect = lower value 0.982 | locus YBR279W, strain paf1, stronger effect = lower value 0.981 | locus YCL011C, strain gbp2, stronger effect = lower value 0.988 | locus YCL016C, strain dcc1, stronger effect = lower value 0.995 | locus YCL061C, strain MRC1, stronger effect = lower value 0.979 | locus YCL069W, strain vba3, stronger effect = lower value 0.99 | locus YCR088W, strain abp1, stronger effect = lower value 0.973 | locus YDL005C, strain med2, stronger effect = lower value 0.967 | locus YDL040C, strain nat1, stronger effect = lower value 0.98 | locus YDR001C, strain nth1, stronger effect = lower value 0.972 | locus YDR069C, strain doa4, stronger effect = lower value 0.966 | locus YDR137W, strain rgp1, stronger effect = lower value 0.971 | locus YDR159W, strain sac3, stronger effect = lower value 1 | locus YDR195W, strain ref2 0.916 | locus YDR297W, strain sur2, stronger effect = lower value 0.983 | locus YDR334W, strain swr1, stronger effect = lower value 0.976 | locus YDR335W, strain msn5, stronger effect = lower value 0.986 | locus YDR392W, strain spt3, stronger effect = lower value 1.02 | locus YEL003W, strain gim4, stronger effect = lower value 0.983 | locus YEL037C, strain rad23, stronger effect = lower value 0.973 | locus YEL061C, strain CIN8 (second series), stronger effect = lower value 0.97 | locus YER015W, strain faa2, stronger effect = lower value 0.99 | locus YER016W, strain bim1, stronger effect = lower value 0.984 | locus YER111C, strain swi4, stronger effect = lower value 0.972 | locus YER155C, strain BEM2 (second series), stronger effect = lower value 0.936 | locus YFR010W, strain ubp6, stronger effect = lower value 0.976 | locus YGL167C, strain pmr1, stronger effect = lower value 0.973 | locus YGL173C, strain kem1, stronger effect = lower value 0.975 | locus YGL227W, strain vid30, stronger effect = lower value 0.968 | locus YGL240W, strain doc1, stronger effect = lower value 0.96 | locus YGL253W, strain hxk2, stronger effect = lower value 0.992 | locus YHR013C, strain ard1, stronger effect = lower value 0.978 | locus YHR027C, strain rpn1, stronger effect = lower value 0.977 | locus YHR030C, strain SLT2, stronger effect = lower value 1.03 | locus YHR079C, strain IRE1, stronger effect = lower value 1.02 | locus YHR142W, strain chs7, stronger effect = lower value 0.983 | locus YJL092W, strain hpr5, stronger effect = lower value 0.98 | locus YJL095W, strain BCK1 (second series), stronger effect = lower value 0.97 | locus YJL095W, strain BCK1, stronger effect = lower value 1.03 | locus YJL115W, strain asf1, stronger effect = lower value 0.979 | locus YJL129C, strain trk1, stronger effect = lower value 0.95 | locus YJL154C, strain vps35, stronger effect = lower value 0.952 | locus YJL164C, strain tpk1, stronger effect = lower value 0.98 | locus YJL166W, strain qcr8, stronger effect = lower value 0.97 | locus YJR066W, strain TOR1, stronger effect = lower value 0.956 | locus YKL160W, strain elf1, stronger effect = lower value 0.987 | locus YKR026C, strain gcn3, stronger effect = lower value 0.971 | locus YKR091W, strain srl3, stronger effect = lower value 0.972 | locus YLL001W, strain dnm1, stronger effect = lower value 0.957 | locus YLL026W, stronger effect = lower value 0.969 | locus YLL041C, strain sdh2, stronger effect = lower value 0.972 | locus YLR027C, strain aat2, stronger effect = lower value 0.979 | locus YLR113W, strain HOG1, stronger effect = lower value 1.05 | locus YLR221C, strain rsa3, stronger effect = lower value 1 | locus YLR258W, strain gsy2, stronger effect = lower value 0.985 | locus YLR262C, strain YPT6 (second series), stronger effect = lower value 0.986 | locus YLR320W, strain mms22, stronger effect = lower value 0.991 | locus YLR342W, strain FKS1, stronger effect = lower value 0.983 | locus YLR357W, strain rsc2, stronger effect = lower value 0.975 | locus YLR370C, strain arc18, stronger effect = lower value 0.974 | locus YLR384C, strain iki3, stronger effect = lower value 0.976 | locus YML120C, strain ndi1, stronger effect = lower value 0.958 | locus YMR058W, strain fet3, stronger effect = lower value 0.984 | locus YMR125W, strain sto1, stronger effect = lower value 0.95 | locus YMR129W, stronger effect = lower value 0.981 | locus YMR205C, strain PFK2, stronger effect = lower value 0.969 | locus YMR231W, strain pep5, stronger effect = lower value 0.949 | locus YNL071W, strain lat1, stronger effect = lower value 0.988 | locus YNL183C, strain NPR1, stronger effect = lower value 0.949 | locus YNL209W, strain ssb2, stronger effect = lower value 1.03 | locus YNL248C, strain rpa49, stronger effect = lower value 0.968 | locus YNL322C, strain KRE1 (second series), stronger effect = lower value 0.953 | locus YNR049C, strain mso1, stronger effect = lower value 0.982 | locus YOR001W, strain rrp6, stronger effect = lower value 0.983 | locus YOR070C, strain gyp1, stronger effect = lower value 0.985 | locus YOR080W, strain dia2, stronger effect = lower value 0.971 | locus YOR083W, strain WHI5, stronger effect = lower value 0.982 | locus YOR106W, strain vam3, stronger effect = lower value 0.972 | locus YOR231W, strain MKK1, stronger effect = lower value 1.07 | locus YOR265W, strain rbl2, stronger effect = lower value 0.976 | locus YOR270C, strain vph1, stronger effect = lower value 0.962 | locus YOR290C, strain snf2, stronger effect = lower value 1 | locus YPL051W, strain arl3, stronger effect = lower value 0.983 | locus YPL078C, strain atp4, stronger effect = lower value 0.975 | locus YPL106C, strain sse1, stronger effect = lower value 0.988 | locus YPL240C, strain hsp82, stronger effect = lower value 0.994 | locus YPL256C, strain CLN2, stronger effect = lower value 1.03
